Compound activity from PubChem.
In the library only some 4.3% were active in any assay of this set; here they are far more common.
GLP-1R agonist = agonists of human GLP-1 receptor; 380,000 compounds, 0.007% hits; P43220; AID 624172; Potency, µM (highest dose often 45.6 µM), most hits filed as activators; HEK293 GLP-1R CRE-luciferase, luminescence, 4-6 h; cells express a hypersensitive GLP-1R form
GLP-1R inv ag = inverse agonists of human GLP-1 receptor; P43220; HEK293 GLP-1R CRE-luciferase, luminescence, 24 h; GLP-1R form is constitutively active; Potency, µM (doses to about 38.3 µM), actives largely listed as inhibitors; 410,000 compounds, 1.6% hits; AID 624417; note: nearly all actives have a fitted effect of over 55% in size
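qHTS in 1536-well format: reporter HEK293 cells expressing constitutive GLP-1R activity in DMEM + 10% Nu serum, 24 hr with compounds at 37 deg C, luminescence read after 12 min with detection reagent.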
D3 antag = blocks the human D3 dopamine receptor. D3R cells, DiscoveRx beta-arrestin luminescence, antagonist mode; active compounds read low. max response, negative = inhibition, %. 360,000 compounds, 2.5% hits; in the data active = max response below about -50%; inconclusive = no clear call, values can overlap the other calls
Target sequence (P35462 whole entry, looked up): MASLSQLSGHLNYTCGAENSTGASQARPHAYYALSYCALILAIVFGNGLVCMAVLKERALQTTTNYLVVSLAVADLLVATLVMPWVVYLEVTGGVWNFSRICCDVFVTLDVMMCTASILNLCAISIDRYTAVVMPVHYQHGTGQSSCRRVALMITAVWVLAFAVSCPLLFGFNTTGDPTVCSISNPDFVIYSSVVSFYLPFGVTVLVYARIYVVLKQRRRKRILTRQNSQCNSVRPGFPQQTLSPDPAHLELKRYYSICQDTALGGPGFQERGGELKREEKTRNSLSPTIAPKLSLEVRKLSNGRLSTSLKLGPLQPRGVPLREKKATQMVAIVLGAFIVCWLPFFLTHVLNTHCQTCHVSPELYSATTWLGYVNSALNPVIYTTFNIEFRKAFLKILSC
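Cells expressing the human receptor were seeded at 1500 cells/well, incubated overnight at 37 degrees C in 5% CO2, then exposed to library compounds with dopamine controls for 90 minutes at 37 degrees C before luminescent detection.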
DRD3 agonist = activates the human D3 dopamine receptor. D3R DiscoveRx beta-arrestin cells, luminescence, 90 min. max activation, %. 410,000 compounds, 0.58% hits. P35462. AID 652048; in the data active = max activation above about 30%
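Cells at 1500/well, incubated overnight, then treated with pinned compounds (dopamine as control) for 90 min at 37 degrees C. DiscoveRx reagent added for 30 - 60 minutes at room temperature; luminescence read.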
Each line names hits and unclear results; the compound was inactive in the other large screens. Unless noted, calls come from the whole dose curve; as a rule, active = well fitted curve in the direction sought with a large enough effect; inconclusive = small, poorly fitted or top-dose-only effect, or another doubt; inactive = no such curve, though single readings can be large; an effect the other way counts as inactive or inconclusive.

CCc1ccc(C2C(C(=O)Nc3ccccc3OC)=C(C)Nc3c(C(=O)Nc4ccc(C)cc4)cnn32)cc1 (centres undefined)	GLP-1R inv ag inconclusive (no result: GLP-1R agonist, D3 antag)
O=C(NCCN1CCC(n2c(=O)[nH]c3ccccc32)CC1)c1cccs1	D3 antag -103
COCCNC(=O)c1ccc(CN2CCc3ccccc3C2)cc1	D3 antag inconclusive
O=C(Nc1cccc(Cl)c1)C1=Cc2cc(Cl)ccc2OC1	GLP-1R inv ag 10µM
CCCN(CCC)CCNC(=O)C1CCCN(S(=O)(=O)c2ccc3c(c2)oc(=O)n3C)C1 (centres undefined)	DRD3 agonist 46
COc1ccc(-c2ccoc2)cc1[C@H]1[C@H]2C=CC[C@@H](C)[C@@H]2C(=O)N1Cc1ccccc1	GLP-1R inv ag inconclusive, D3 antag -56
COc1ccc(Br)cc1CN1CCN(C(=O)c2cccc(F)c2)CC1	GLP-1R inv ag inconclusive
O=[N+]([O-])c1ccc(-c2nc(C(Cl)Cl)c3ccccc3n2)cc1	GLP-1R inv ag inconclusive, D3 antag -59
CC(C)CN1C(=O)C(=O)N(CC(=O)NC(C)CCc2ccccc2)C1=O (centres undefined)	none
CCOC(=O)C1=C(c2ccccc2)c2ccc(OC)cc2N(S(=O)(=O)C(F)(F)F)C1C(=O)OCC (centres undefined)	GLP-1R inv ag inconclusive, DRD3 agonist 39
Cc1cc(Cl)n2c(nc3ccccc32)c1C#N	D3 antag -73
CCCOc1ccc(C(=O)NNC(=S)NC(=O)c2cc(-c3ccccc3)nc3ccccc23)cc1	D3 antag -55
COCCCn1c(SCc2cccc(Cl)c2)nc2c(sc3ccccc32)c1=O	none (no result: D3 antag)
CCOc1ccc(NC(=O)N2CC(C)OC(C)C2)cc1 (centres undefined)	none
COc1ccccc1NS(=O)(=O)c1ccc(O)c(C(=O)OCC(=O)N2c3ccccc3CC2C)c1 (centres undefined)	D3 antag -106
C=CCNc1nc(NCC)nc(N2CCOCC2)n1	none
O=C(O)CCc1[nH]c2ccccc2c1Sc1ccccc1	D3 antag -67.0
Cc1cccc(/C=N/NC(=O)c2cccc(Cl)c2)n1	GLP-1R inv ag inconclusive, D3 antag inconclusive
CC1CCn2c(nc3cc(C(=O)NCc4ccc(F)cc4)ccc32)C1 (centres undefined)	none (no result: GLP-1R agonist, D3 antag)
O=C(O)c1ccc(C2CCCCC2)cn1	D3 antag -95
CCCOc1ccc(OCCOCCN2CCc3ccccc3C2)cc1	GLP-1R inv ag inconclusive, D3 antag -70
CC(/C=N/NC(=O)Cn1nccc1C)=C\c1ccc(C(C)C)cc1	GLP-1R inv ag 11µM
Cc1cc(NC(=O)CC(CN(C)S(=O)(=O)c2ccccc2)c2ccccc2)no1 (centres undefined)	GLP-1R inv ag 10µM, D3 antag inconclusive
CCN1/C(=C/c2ccc3ccccc3[n+]2CCCS(=O)(=O)[O-])C=Cc2cc(C)ccc21	GLP-1R inv ag inconclusive
CCc1ccc(N2CCn3c2nc2c3c(=O)n(C/C=C/c3ccccc3)c(=O)n2C)cc1	none (no result: GLP-1R agonist, D3 antag)
Cc1cc(OCC(=O)Nc2ccccc2N2CCOCC2)c(C(C)C)cc1Cl	GLP-1R inv ag inconclusive
O=S(=O)(c1ccccc1)N(CC(F)(F)F)c1ccc(C(O)(C(F)(F)F)C(F)(F)F)cc1	GLP-1R inv ag inconclusive
CC1CCc2c(sc3ncnc(NCCN4CCOCC4)c23)C1 (centres undefined)	D3 antag -71
Cc1ccc(NC(=O)c2sc3nc(C)cc(C)c3c2N)cc1	none
COc1ccc(C(CNC(=O)c2oc3c(Cl)cccc3c2C)N2CCCC2)cc1 (centres undefined)	GLP-1R inv ag 10µM, D3 antag inconclusive
O=C(NNC(=S)Nc1ccccc1)c1cccc(Br)c1	none
O=C(Nc1cccc(F)c1)c1cccnc1NCCc1ccccc1	GLP-1R inv ag 10µM
Cc1ccc(S(=O)(=O)NC(=O)COc2cc(C)ccc2C(C)C)cc1	GLP-1R inv ag inconclusive, D3 antag -55
Clc1ccc(CN2C3=NCCCN3c3ccccc32)c(Cl)c1	GLP-1R inv ag 8.9µM
CC(C)(C)OC(=O)N1CCN(C(=O)c2ncn3c2c(=O)[nH]c2ccccc23)CC1	none
CN(C/C=C/c1ccccc1)Cc1cccc2ccccc12	GLP-1R inv ag inconclusive, D3 antag -100
CCOC(=O)c1c(C)[nH]c(C)c1S(=O)(=O)N1CCC(C(=O)N2CCN(c3ccccc3)CC2)CC1	none (no result: GLP-1R agonist, D3 antag)
O=[N+]([O-])c1cccc(/C=N/Nc2nc(NCc3ccccc3)nc(N3CCOCC3)n2)c1O	D3 antag -138
